# Screens deposited in PubChem by Broad Institute.
# Hedgehog inh: Hedgehog pathway signaling inhibitors, primary screen, luminescence, Shh-LIGHT2 cells, Gli-luciferase | Shh-LIGHT2 Gli-luciferase reporter, 30 h | inhibition, % (test concentration not listed) | hit rate 2.1% among 22,000 | AID 2313, 2010;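 active means mean inhibition across valid replicates above about 65%, limit read from the data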;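 further: pathway switched on by Shh-conditioned medium diluted 1 in 25 in low serum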
# PD-1 reverse act: activators reversing PD-1 mediated T-cell inhibition, primary screen, luminescence, primary human CD4 T cells, PD-L1 beads; CellTiter-Glo 96 h; activation, % (no concentration beside the values); 29,000 tested, under 10 active; AID 2316, 2010; call rule not given here;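 further: 0% = median vehicle wells and 100% = positive control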
# YB-1 expression: inhibitors of YB-1 gene expression, primary screen, cell-based, fluorescence; U2OS, qRT-PCR YB-1 vs CDIP delta delta Cp, 16 h; active compounds read high; zero = DMSO, each unit about twofold; delta delta Cp (YB-1 minus CDIP) (test concentration not listed); hit rate 0.37% among 30,000; AID 434959, 2010;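 active means delta delta Cp rounded down to an integer at or above 3, about 3 SD of DMSO wells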;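 further: higher means less YB-1 transcript or more CDIP transcript relative to DMSO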
# MITF inhib: inhibitors of MITF, primary screen, MITF inhibitor project, cell-based, luminescence; AID 2240, 2010; inhibition, % (concentration not given with the values); hit rate 0.28% among 37,000; TRPM1 promoter luciferase, 24 h; in the data active means inhibition above about 85%;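 further: human melanocyte line stably carrying TRPM1 promoter luciferase reporter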
# NOMO-1 viab: NOMO-1 AML cell viability reduction, primary screen, STK33 inhibitor project, CellTiter-Glo luminescence; NOMO-1 AML viability, 72 h; inhibition, % (test concentration not listed); hit rate 7.5% among 37,000; in the data active means inhibition above about 80%
# An asterisk follows results filed as active; ? = inconclusive; / = not tested or not shown. Rows were chosen to be rich in hits. Some 7.4% of all compounds tested hit in one or more screens of this group.
SMILES,Hedgehog inh,PD-1 reverse act,YB-1 expression,MITF inhib,NOMO-1 viab
COC(=O)C[C@H]1C(C)(C)[C@@H](OC(C)=O)[C@@H]2CC3=C4CC(=O)O[C@@H](c5ccoc5)[C@]4(C)CCC3[C@@]1(C)C2=O (some centres undefined),?,/,-0.0961,-13.5,2.2
CC(C)(C)C(=O)OC[C@H]1O[C@@H](n2cnc3c(N)ncnc32)C[C@@H]1OC(=O)C(C)(C)C,-30.0,-0.3,8.33*,-6.4,0.2
C[C@@H]1CN([C@@H](C)CO)C(=O)c2cccc(NS(C)(=O)=O)c2O[C@@H]1CN(C)Cc1ccc(C(F)(F)F)cc1,7.5,2.0,-0.216,3.1,1.0
CC(C)NC(=O)N(C)C[C@@H]1Oc2c(NS(=O)(=O)c3ccc(Cl)cc3)cccc2C(=O)N([C@H](C)CO)C[C@@H]1C,-13.6,-2.3,-0.827,16.8,12.1
COCCN=c1c([N+](=O)[O-])nn(-c2ccccc2)n1O,/,-1.3,/,-3.0,20.2
C[C@H]1CN([C@@H](C)CO)C(=O)Cc2cc(NC(=O)CCN3CCOCC3)ccc2O[C@@H]1CN(C)Cc1ccncc1,-1.2,2.2,0.142,11.0,6.3
C[C@H](CO)N1C[C@H](C)[C@H](CN(C)S(=O)(=O)c2ccccc2)Oc2c(NC(=O)c3nc4ccccc4s3)cccc2C1=O,1.7,-3.9,1.17,22.5,87.7*
C[C@@H]1CN([C@@H](C)CO)C(=O)c2cc(NC(=O)Nc3ccc(F)cc3)ccc2O[C@@H]1CN(C)S(=O)(=O)c1cccs1,-4.3,0.2,0.208,-10.0,14.5
C#C[C@]1(O)CC[C@H]2[C@@H]3CCC4=Cc5oncc5C[C@]4(C)[C@H]3CC[C@@]21C,-16.5,-4.3,-0.0613,8.8,39.9
C[C@H]1CN([C@@H](C)CO)C(=O)Cc2cc(NC(=O)Nc3ccc(C(F)(F)F)cc3)ccc2O[C@H]1CN(C)CC1CC1,28.8,/,0.109,4.8,23.5
Cn1nc(CC(=O)Nc2nc(-c3ccccc3)cs2)c2ccccc2c1=O,/,-0.1,0.0461,13.9,52.1
CNC[C@@H]1Oc2ccc(NC(=O)CCN3CCOCC3)cc2CC(=O)N([C@H](C)CO)C[C@H]1C,5.2,0.6,9.51*,-0.3,-1.9
O=C(Oc1ccc(N(Cc2cccs2)C2=NS(=O)(=O)c3ccccc32)cc1)c1ccccc1,-38.5,0.6,-0.175,-0.9,34.7
CSC(=O)OCC1=C[C@H](O)[C@@H]2C(C(=O)O)=CO[C@@H](OC3OC(CO)C(O)C(O)C3O)[C@H]12 (some centres undefined),-20.3,1.8,4.11*,16.6,17.7
Cc1cccc(C)c1OCC(O)CN1CCN(CCO)CC1 (centres undefined),/,0.2,/,-5.6,-3.7
Nc1nc(N(Cc2ccccc2)Cc2ccccc2)nc(C(F)(F)F)n1,?,0.1,-0.282,19.6,120.1*
CC(O)CC(=O)c1cc(O)ccc1O (centres undefined),-8.0,1.7,4.61*,3.1,-0.8
C=CCn1c(=S)sc2c(Sc3nnc(-c4ccco4)o3)ncnc21,73.0*,-5.6,0.633,66.8,115.5*
C=CCN1C(C(=O)c2ccccc2)=C(OC(=O)c2ccccc2)c2ccccc2S1(=O)=O,10.8,-5.9,-0.424,16.7,107.9*
C[C@@H]1CN([C@@H](C)CO)C(=O)c2cccc(N(C)C)c2O[C@H]1CN(C)Cc1ccc(Cl)c(Cl)c1,3.1,/,0.363,9.1,97.3*
C[C@@H]1CN([C@H](C)CO)C(=O)c2cc(NC(=O)Nc3cccc4ccccc34)ccc2O[C@H]1CN(C)Cc1ccc(C(F)(F)F)cc1,/,-3.4,-1.04,23.6,25.2
Cc1noc(C)c1NC(=O)N(C)C[C@H]1Oc2ccc(NC(=O)CCN3CCOCC3)cc2CC(=O)N([C@@H](C)CO)C[C@H]1C,66.5*,1.3,-0.548,0.2,4.0
